Laboratory results from PMC5540273 (PLoS ONE, 2017).
Read-outs that look alike come from different tables or passages of the source.

Tests used:
GRK2 = tested on: T1, GRK2; conditions: concentration: 1 μM, replicates: in singlicate; n = 1
T1 construct: gene ADRBK1

GRK3 = tested on: T2, GRK3; conditions: concentration: 1 μM, replicates: in singlicate; n = 1
T2 construct: gene ADRBK2

GRK4 = conditions: concentration: 1 μM, replicates: in singlicate; n = 1
GRK7 = conditions: concentration: 1 μM, replicates: in singlicate; n = 1
GSK3A = conditions: concentration: 1 μM, replicates: in singlicate; n = 1
GSK3B = conditions: n = 1
HASPIN = tested on: T3, HASPIN; conditions: concentration: 1 μM, replicates: in singlicate; n = 1
T3 construct: gene GSG2

HCK = conditions: concentration: 1 μM, replicates: in singlicate; n = 1
HIPK1 = conditions: concentration: 1 μM, replicates: in singlicate; n = 1
HIPK2 = conditions: concentration: 1 μM, replicates: in singlicate; n = 1
[1] = concentration: 1 μM, replicates: in singlicate
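Further: KINOMEscan kinase panel screen.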

| SMILES | %Inh (GRK2) [%] | %Inh (GRK3) [%] | %Inh (GRK4) [%] | %Inh (GRK7) [%] | %Inh (GSK3A) [%] | %Inh (GSK3B; [1]) [%] | %Inh (HASPIN) [%] | %Inh (HCK) [%] | %Inh (HIPK1) [%] | %Inh (HIPK2) [%] | %Inh (GSK3B; 1 µM) [%] |
| --- | --- | --- | --- | --- | --- | --- | --- | --- | --- | --- | --- |
| CCC(=O)c1c(-c2ccccc2)c2cc(Cl)ccc2c(=O)n1Cc1cc(S(C)(=O)=O)n(CC(F)F)n1 | 0 | 0 | 4 | 0 | 0 | 0 | 26 | 0 | 25 | 0 | – |
| COc1ccc(CNC(=O)NC2CCN(c3ccnc(Nc4ccc(F)cc4)n3)C2)cc1 (centres unmarked) [GSK1379706] | 0 | 51 | 19 | 0 | 23 | 1 | 32 | 0 | 19 | 13 | – |
| COc1cc2ncn(-c3cc(OCCCc4ccccc4)c(C(N)=O)s3)c2cc1OC [GSK205189] | 0 | 0 | 13 | 0 | 10 | 0 | 0 | 4 | 9 | 0 | – |
| CCS(=O)c1ccc(-c2coc3ccc(-c4nnc(C)o4)cc23)cc1 (centres unmarked) | 0 | 5 | 21 | 19 | 91.6 | 58 | 17 | 33 | 30 | 43 | – |
| FC(F)(F)c1ccc(-c2ncn(CCCN3CCOCC3)c2-c2ccncc2)cc1 [SB-217780] | 5 | 0 | 26 | 0 | 0 | 25 | 11 | 8 | 18 | 52 | – |
| CCS(=O)(=O)c1ccc(OC)c(Nc2ncc(-c3ccc(F)cc3)o2)c1.Cl [GW591947] | 0 | 0 | 0 | 0 | 8 | 0 | 0 | 0 | 33 | 0 | – |
| CCn1c(-c2ccoc2)nc2cnccc21 [SB-733887] | 0 | 0 | 0 | 93.9 | 35 | 22 | 37 | 0 | 0 | 0 | – |
| Cc1cccc(-c2nc(Nc3ccc4c(cnn4C)c3)c3ccccc3n2)n1 [GW876731] | 16 | 5 | 0 | 15 | 18 | 0 | 11 | 0 | 0 | 14 | – |
| O=C(Nc1n[nH]c2nc(-c3ccccc3)c(Br)cc12)C1CC1 [SB-708998] | 12 | 0 | 14 | 0 | 90.3 | – | 0 | 0 | 0 | 0 | 15 |
| COc1ccc(-c2cc3c(C)nc(N)nc3n([C@H]3CC[C@H](O)CC3)c2=O)cn1 | 0 | 14 | 0 | 1 | 0 | 0 | 0 | 0 | 0 | 0 | – |
| Nc1ncnc2c1ncn2-c1ccc(Cl)cc1 [AH2635] | 0 | 41 | 0 | 0 | 14 | 0 | 21 | 0 | 0 | 0 | – |
| COc1cc(Nc2ccnc3ccc(C(F)(F)F)cc23)cc(OC)c1OC [GW577382] | 0 | 25 | 0 | 0 | 0 | 3 | 29 | 38 | 5 | 0 | – |
| COc1cc(Nc2nccc(N3CCC(NC(=O)C4COc5ccccc5O4)C3)n2)cc(OC)c1OC (centres unmarked) [GSK1379761] | 0 | 38 | 0 | 0 | 0 | 3 | 55 | 0 | 0 | 0 | – |
| COc1cc(OC)cc(-c2cc3cnc(N)nc3nc2NC(=O)NC(C)(C)C)c1 | 0 | 0 | 13 | 9 | 0 | 0 | 0 | 0 | 15 | 0 | – |
| COc1cc2ncn(-c3cc(OCc4ccncc4)c(C(N)=O)s3)c2cc1OC [GSK336313] | 0 | 0 | 0 | 0 | 15 | 7 | 0 | 0 | 15 | 0 | – |
| O=c1cc(N2CCOCC2)nc2n(Cc3ccc(F)c(Cl)c3)ccn12 [GSK2297099] | 0 | 0 | 0 | 0 | 0 | 8 | 0 | 0 | 7 | 0 | – |
| COc1cc(Nc2nccc(N3CCC(NC(=O)C(C)c4ccc(Cl)cc4)C3)n2)cc(OC)c1OC (centres unmarked) [GSK1379757] | 0 | 17 | 37 | 0 | 0 | 0 | 21 | 11 | 0 | 0 | – |
| CCCNC(=O)Nc1ccc(Oc2ncnc3ccn(C)c23)cc1 | 40 | 0 | 6 | 29 | 0 | 21 | 41 | 7 | 35 | 29 | – |

| SMILES | %Inh (GRK2) [%] | %Inh (GRK3) [%] | %Inh (GRK4) [%] | %Inh (GRK7) [%] | %Inh (GSK3A) [%] | %Inh (GSK3B; [1]) [%] | %Inh (HASPIN) [%] | %Inh (HCK) [%] | %Inh (HIPK1) [%] | %Inh (HIPK2) [%] | %Inh (GSK3B; 1 µM) [%] |
| --- | --- | --- | --- | --- | --- | --- | --- | --- | --- | --- | --- |
| Cc1nnc(-c2ccc(C)c(-c3ccc(C(=O)O)cc3)c2)o1 [GW608005] | 0 | 0 | 0 | 0 | 7 | 0 | 0 | 0 | 0 | 0 | – |
| Cn1c(=O)c(F)c(Nc2ccc(I)cc2F)c2c(=O)n(OC[C@H](O)CO)cnc21 | 0 | 0 | 0 | 0 | 0 | 3 | 4 | 10 | 52 | 0 | – |
| COc1ccc(-c2coc3ccc(-c4nnc(SCc5cccc(C#N)c5)o4)cc23)cc1 | 0 | 0 | 0 | 27 | 96.1 | 45 | 0 | 20 | 32 | 24 | – |
| Cc1nn2c(=O)cc(N3CCOCC3)nc2n1Cc1cccc(Cl)c1Cl [GSK2342769] | 0 | 83 | 2 | 0 | 10 | 13 | 8 | 0 | 0 | 0 | – |
| Cc1nc(N(C)[C@H]2CN(C(=O)CC#N)CC[C@H]2C)c2cc[nH]c2n1 | 0 | 0 | 0 | 0 | 9 | 0 | 0 | 0 | 6 | 0 | – |
| COC(=O)c1c(-c2ccccc2)c2cc(Br)ccc2c(=O)n1Cc1ccc(NC(=O)CCC(=O)O)cc1 | 19 | 8 | 0 | 31 | 0 | 15 | 6 | 14 | 26 | 28 | – |
| CCC(=O)c1c(-c2ccccc2)c2cc(Cl)ccc2c(=O)n1Cc1ccc(C(=O)O)cc1 | 0 | 0 | 16 | 0 | 3 | 0 | 42 | 0 | 10 | 0 | – |
| C[C@@H]1CC[C@H](C(=O)NC2CCCCC2)CN1c1cc(-c2ccc3c(N)n[nH]c3c2)nc(N)n1 [GSK2291363] | 0 | 32 | 45 | 0 | 5 | 17 | 2 | 0 | 9 | 0 | – |
| Nc1nc(N)c2nc(-c3ccccc3)[nH]c2n1 [SKF-12778] | 13 | 9 | 18 | 4 | 0 | 0 | 0 | 3 | 5 | 11 | – |
| Nc1ncnc2c1ncn2-c1cccc2ccccc12 [SKF-97184] | 0 | 0 | 14 | 4 | 8 | 23 | 60 | 7 | 34 | 0 | – |
| COc1ccc(-n2cnc3c(N)ncnc32)cc1 [SKF-97236] | 12 | 0 | 22 | 3 | 6 | 15 | 0 | 0 | 24 | 5 | – |
| Cc1ccccc1COc1cc(-n2cnc3cc(Cl)ccc32)sc1C(N)=O [GW813349] | 0 | 0 | 2 | 0 | 17 | 14 | 16 | 11 | 30 | 24 | – |
| COc1cccc(-n2cnc3c(N)ncnc32)c1 [SKF-97416] | 0 | 11 | 10 | 27 | 0 | 35 | 0 | 8 | 18 | 22 | – |
| Cc1ccc(Oc2ccc(Nc3ncnc4cc[nH]c34)cc2C)cn1 | 0 | 28 | 0 | 44 | 0 | 0 | 8 | 16 | 20 | 11 | – |
| COc1cccc(C2=C(Nc3cccc(C(=O)O)c3)C(=O)NC2=O)c1 [SB-390770] | 0 | 22 | 0 | 0 | 51 | – | 10 | 0 | 0 | 0 | 31 |
| Nc1nccc2scc(-c3ccc4c(c3)CCN4C(=O)Cc3ccccc3)c12 [GSK2576924] | 4 | 100 | 0 | 0 | 11 | 2 | 0 | 0 | 0 | 0 | – |
| O=C(NCc1cccs1)c1cc(C(=O)c2c(Cl)cccc2Cl)c[nH]1 [GW823670] | 16 | 25 | 8 | 0 | 0 | 0 | 0 | 25 | 17 | 0 | – |
